The source made the active and inactive calls.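 Rule for the calls: active = visually confirmed hit in the image check and inhibition above 20%; inconclusive = visually confirmed hit but inhibition not above 20%; inactive = no visual hit in the image check.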
Experiment: inhibitors of E-selectin induction by TNFa, primary screen, imaging, HUVEC, immunofluorescence, MLSMR starter and 10KST1 sets (AID 487);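 for inhibition: signal is fraction of cell area covered by stained E-selectin grains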;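 for nuclei count: 100% = median nuclei count of all wells on the same plate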
Conditions: HUVEC TNFalpha-induced E-selectin immunofluorescence imaging, at 2 µM; inhibition: stronger effect = higher value; nuclei count: measured here: cell number, toxicity

| Structure (SMILES) | nuclei count [%] | inhibition |
| --- | --- | --- |
| Cn1c(=O)c2c(nc(Br)n2CCSc2nnnn2-c2ccccc2)n(C)c1=O | 74.1 | -7.6% (inactive) |
| O=C(NC1CC1)C1CCN(c2ccc(S(=O)(=O)N3CCOCC3)cc2)CC1 | 101 | -14.8% (inactive) |
| CCOc1ccc(C2C(C#N)=C(N)Oc3cc(C)n(Cc4ccco4)c(=O)c32)cc1OC (configuration not stated) | 105 | -11.3% (inactive) |
| COc1ccc(C2CC(c3ccc(Cl)cc3Cl)n3nc(N)nc3N2)cc1 (configuration not stated) | 101 | -1.4% (inactive) |
| CCn1c(C(=O)N2CCC(C(=O)NCc3ccc4c(c3)OCO4)CC2)cc2sccc21 | 120 | -65.2% (inactive) |
| O=C(Nc1cccc(O)c1)c1ccccc1 | 102 | -32.9% (inactive) |
| CCCCN(C)CCCNC(=O)CC1Oc2ccccc2NC1=O (configuration not stated) | 131 | -11.7% (inactive) |
| Cc1ccc(-c2ccc(=O)n(CCC(=O)NCCN3CCCCC3C)n2)cc1 (configuration not stated) | 100 | -4.1% (inactive) |
| O=C(NCc1nc2ccccc2[nH]1)c1ccc(Cl)c(S(=O)(=O)N2CCCC2)c1 | 112 | 47% (inactive) |
| CCn1c(=O)c(C(=O)NCCc2ccccc2)c(O)c2ccccc21 | 104 | -9.2% (inactive) |
| c1cn(CC2(Cn3ccnc3)COC2)cn1 | 105 | -2.3% (inactive) |
| COc1ccc(Br)cc1S(=O)(=O)N1CC(C)OC(C)C1 (configuration not stated) | 104 | -42.7% (inactive) |
| COc1ccc(CN2C(=O)[C@@H]3C(c4ccc(F)cc4)=NO[C@@H]3C2=O)cc1 | 113 | -34.5% (inactive) |
| O=C(Cn1cnc2c(nnn2Cc2ccccc2)c1=O)c1ccc(Cl)cc1 | 108 | -22% (inactive) |
| O=C(CN1C(=O)COc2ccccc21)N(Cc1cccnc1)Cc1ccccc1F | 106 | -6.3% (inactive) |
| CN(Cc1ccccc1)c1nc2c(c(=O)[nH]c(=O)n2C)n1Cc1ccccc1Cl | 102 | -18.5% (inactive) |
| CCCS(=O)(=O)Nc1c(C(=O)O)[nH]c2ccccc12 | 147 | -79.9% (inactive) |
| Cc1oc2c(CN3CCOCC3)c(O)ccc2c(=O)c1-c1ccc(Br)cc1 | 113 | -0.5% (inactive) |
| CCOC(=O)CSc1nc2sc(C)c(C)c2c(=O)n1C | 113 | 8.8% (inactive) |
| CSc1nc(N)nc(SCCS(=O)(=O)c2ccc(Cl)cc2)c1C#N | 113 | -48% (inactive) |
| COc1ccc(OC)c(NC(=O)C2C3CC4OC(=O)C2C4C3)c1 (configuration not stated) | 114 | -119% (inactive) |
| CCn1c2ccccc2c2cc(Nc3cc(C)nc4ncnn34)ccc21 | 65.1 | -104% (inactive) |
| CC(C)CSc1nc2ccccc2n1CC(N)=O | 107 | 33.6% (inactive) |
| COc1cccc(-c2cc(C(=O)N3CCc4ccccc4C3)no2)c1 | 99.8 | 18.5% (inactive) |
| Cc1ccc(CCNC(=O)C2CCC(=O)N2C2CCCC2)cc1 (configuration not stated) | 97.7 | 16.9% (inactive) |
| CCOn1c(=O)c(=O)n(OCc2ccccc2)c2ccccc21 | 120 | -32.9% (inactive) |

— PubChem BioAssay
